Screening data: PubChem, National Center for Advancing Translational Sciences (NCATS)
Only some compounds are listed: those with a hit (about 3.2% of all), similar ones and a draw of the others.
HEK293 tox: qHTS of GLP-1 Receptor Inverse Agonists: Cytotox Screen | HEK293 cAMP-luciferase reporter cells, luminescence, 24 h | Potency, µM (series often up to 38.3 µM), for the others: at the highest dose activity change, negative = inhibition, most hits filed as inhibitors | 410,000 compounds, 0.13% hits;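 note: loss of luciferase light is scored as toxicity; % is set by controls: 0 for no effect and ±100 for the full control effect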
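1536-well qHTS counterscreen of the MLSMR; 200 cells/uL, 12 h pre-incubation, 23 nL cpd, 24 h at 37 deg C 5% CO2, luciferase detection reagent, 12 min RT, luminescence. Inhibition = undesired.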
ClpP mod: qHTS Assay for Activators of ClpP; ATP-dependent Clp protease proteolytic subunit (Bacillus subtilis (strain 168)), P80244; Potency, µM (highest dose often 57.5 µM), inactives show at the top dose activity change, negative = active; 340,000 compounds, 1.9% hits; purified B. subtilis ClpP, FRET peptide cleavage, 20 min; AID 651965, 2013; active = well fitted falling curve with a large enough effect; inconclusive = small, poorly fitted or top-dose-only effect; inactive = no such curve, though single readings can be large or run the other way; note: the source files actives as falling curves though it sought activators and does not explain the sign; nearly all actives have a fitted effect of over 65% in size
Target sequence (P80244 whole entry, looked up): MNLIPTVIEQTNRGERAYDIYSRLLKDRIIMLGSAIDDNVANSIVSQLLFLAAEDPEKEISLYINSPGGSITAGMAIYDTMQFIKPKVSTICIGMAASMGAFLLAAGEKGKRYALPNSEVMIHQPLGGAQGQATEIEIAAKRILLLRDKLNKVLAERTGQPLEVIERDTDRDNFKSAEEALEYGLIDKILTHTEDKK
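Purified B. subtilis ClpP, 10 microg/mL final in Tris/HCl pH8 with KCl, BSA, glycerol and Tween-20, cleaved an Abz/nitrotyrosine-quenched decapeptide. Fluorescence (ex 320, em 430) was read at 0 and 20 min at room temperature. Delta was normalized to 5.8 microM ADEP and DMSO/no-enzyme controls.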
GLP-1R agonist: qHTS of GLP-1 Receptor Agonists. Glucagon-like peptide 1 receptor (Homo sapiens), P43220. HEK293 GLP-1R CRE-luciferase, luminescence, 4-6 h; cells express a hypersensitive GLP-1R form. Potency, µM (highest dose often 45.6 µM), without a hit: top-dose activation, hits mostly activators. 380,000 compounds, 0.007% hits. AID 624172, 2012; note: % of control where 0% means no effect
Target sequence (P43220 whole entry, looked up): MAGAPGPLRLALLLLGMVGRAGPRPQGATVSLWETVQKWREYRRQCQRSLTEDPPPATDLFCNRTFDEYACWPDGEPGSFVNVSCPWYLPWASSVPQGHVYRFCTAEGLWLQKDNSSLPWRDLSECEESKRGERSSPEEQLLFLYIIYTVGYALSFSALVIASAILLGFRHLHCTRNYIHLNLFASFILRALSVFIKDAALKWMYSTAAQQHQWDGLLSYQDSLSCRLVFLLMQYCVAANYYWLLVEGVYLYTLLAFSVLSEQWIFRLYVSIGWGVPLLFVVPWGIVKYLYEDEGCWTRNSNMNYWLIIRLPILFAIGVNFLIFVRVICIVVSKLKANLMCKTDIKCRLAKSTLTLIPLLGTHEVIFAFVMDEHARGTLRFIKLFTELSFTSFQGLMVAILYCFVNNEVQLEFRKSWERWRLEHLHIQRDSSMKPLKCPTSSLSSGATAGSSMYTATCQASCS
GLP1R inv ag: qHTS of GLP-1 Receptor Inverse Agonists (Inhibition Mode). Glucagon-like peptide 1 receptor (Homo sapiens), P43220. HEK293 GLP-1R CRE-luciferase, luminescence, 24 h; GLP-1R form is constitutively active. Potency, µM (doses to about 38.3 µM), for the others: at the highest dose activity change, negative = inhibition, usual class: inhibitors. 410,000 compounds, 1.6% hits. AID 624417, 2012; note: % is set by controls: 0 for no effect and ±100 for the full control effect; nearly all actives have a fitted effect of over 55% in size
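GLP-1R inverse agonism mode: basal reporter luminescence in engineered HEK293 cells measured after one day of compound exposure at 37 deg C, with a 12 min room-temperature detection step.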
ClpP inh valid: qHTS Assay for Activators of ClpP: Hit Validation of Inhibitors; shares compounds with ClpP mod; purified B. subtilis ClpP, FRET-FV substrate cleavage, 20 min; Potency, µM (doses to about 57.5 µM), without a hit: top-dose activity change, negative = inhibition, most hits filed as inhibitors; 470 compounds, 40% hits; AID 743245, 2014; note: % is set by controls: 0 for no effect and ±100 for the full control effect; nearly all actives have a fitted effect of over 70% in size
Numbers without * were called inactive; ? = inconclusive; · = no result shown; ! = not confirmed by another sample. Unless noted, calls come from the whole dose curve; as a rule, active = well fitted curve in the direction sought with a large enough effect; inconclusive = small, poorly fitted or top-dose-only effect, or another doubt; inactive = no such curve, though single readings can be large; an effect the other way counts as inactive or inconclusive. Potency is the fitted concentration of half-maximal effect.

SMILES | HEK293 tox | ClpP mod | GLP-1R agonist | GLP1R inv ag | ClpP inh valid
Cc1ccccc1C(=O)OCc1cc(=O)n2c(C)csc2n1 | 2% | 4% | · | 4% | ·
O=c1oc2ccc3ccccc3c2cc1-c1nc2ccccc2o1 | 41% | 2.5µM* | -3% | 1% | 24%
Cc1cc2c(c(=O)n1CCc1ccccc1)C(C(C)C)C(C#N)=C(N)O2 (centres undefined) | 3% | -3% | -1% | 8% | ·
CCOc1cc(C(=O)Nc2ccc(-c3nc4cc(C)ccc4o3)cc2)cc(OCC)c1OCC | -12% | 3.2µM* | 0% | ? | 31µM*
CCc1nc(Nc2ccncc2)c2oc3ccccc3c2n1 | ? | 8.9µM* | -3% | ? | ?
O=S(Cc1ccc(Br)cc1)Cc1nnc(SCc2ccc(Cl)cc2)n1-c1ccccc1 (centres undefined) | ? | 1% | -5% | ? | ·
O=c1c2c3nc4ccccc4nc3n(/N=C/c3ccco3)c2ncn1CCC1=CCCCC1 | -8% | -3% | 13% | -1% | ·
CC1=C(c2ccc(C)c(C)c2)S(=O)(=O)N(Cc2ccc(C(=O)NC(C)c3ccccc3)cc2)C1=O (centres undefined) | -3% | 5.6µM* | · | -5% | 34µM*
COc1ccc(-n2nc3cc(C)c(NC(=O)Cc4ccc(Cl)cc4)cc3n2)cc1 | 7% | -4% | · | 9% | ·
CC1CN(C(=O)Nc2ccc(C(=O)NCc3cccc(F)c3)cc2)c2ccccc2S1 (centres undefined) | -18% | -2% | · | ? | ·
CN(C)S(=O)(=O)Oc1ccccc1C(=O)Nc1cccc(C(F)(F)F)c1 | -11% | 86% | -3% | ? | 1%
O=c1cc(-c2ccco2)oc2ccc(Cl)cc12 | 11% | 2.8µM* | -4% | -4% | ?
Cc1ccccc1Nc1c(-c2c[nH]c3ccccc23)nc2ccc(Cl)cn12 | 10% | 5µM* | · | -9% | -16%
COc1ccc(-c2cn3nc(N4CCCC(C(=O)Nc5ccccc5F)C4)sc3n2)cc1 (centres undefined) | 7% | 1% | · | 14% | ·
CCOc1ccccc1CNC(=O)c1cnc2sc(N3CCCC3)nn2c1=O | 10% | 7.9µM* | · | 3% | 0%
CNC(=O)c1ccsc1NC(=O)c1sc2ccccc2c1Cl | 4% | 58% | 13% | 46% | ?
Cc1cnc2c(C)cccc2c1/C=C/c1ccc(N(C)C)cc1 | · | 1% | · | · | ·
CCn1nc(NC(=O)CC(C)C)c2cc3cccc(C)c3nc21 | 35% | · | 1% | -1% | ·
Nc1ncnc2oc(-c3ccco3)c(-c3ccco3)c12 | -20% | 8.9µM* | 2% | 233% | 22µM*
CC(C)CCNC(=O)COc1ccc2c(c1)C(=O)CC(C)(C)O2 | 74% | 28µM* | 12% | 0% | 15µM*
Cc1cc(F)ccc1S(=O)(=O)Nc1ccccc1C(=O)Nc1ccccc1N1CCOCC1 | 22% | -5% | -2% | ? | ·
CCOc1ccc(CCNC(=O)c2ccc(C)c(-n3c(C)nc4cccnc43)c2)cc1OCC | 2% | -2% | · | 19% | ·
Cc1cc(=O)c2cc(Cl)ccc2[nH]1 | -5% | -2% | -3% | -2% | ·
O=C(C[N+]1(CCO)CCOCC1)c1cccs1 | · | 0% | · | · | ·
CCSc1nc2ccccc2n1Cc1ccccc1F | 7% | -2% | 6% | ? | ·
SMILES | HEK293 tox | ClpP mod | GLP-1R agonist | GLP1R inv ag | ClpP inh valid
O=C(NC1CCCC1)C(c1ccsc1)N(C(=O)Cc1cccs1)c1ccc(F)cc1 (centres undefined) | 5% | 0% | 4% | 17% | ·
N#C/C(=C\c1ccc(-c2cc(Cl)ccc2Cl)o1)C(=O)Nc1ccccc1C(=O)O | 2% | -3% | · | 8% | ·
COc1ccc(N(Cc2ccccc2)C(=O)c2nc(S(C)(=O)=O)ncc2Cl)cc1 | ? | -5% | · | 10µM* | ·
CC1=CC(C)(C)Nc2ccccc21 | -5% | 28µM*! | -3% | 3% | ·
O=C(NC1CCCCC1)N(Cc1cc2cc3c(cc2[nH]c1=O)OCCO3)CC1CCCO1 (centres undefined) | -22% | 10µM* | 2% | 45% | ?
CCc1ccccc1NC(=O)CCCN1C(=O)CCn2nc(-c3cn(C)c4ccccc34)cc21 | -12% | -1% | · | 15% | ·
CCOc1ccc(CNC(=O)C2CCN(S(=O)(=O)c3cn(C)cn3)CC2)cc1OC | 6% | -1% | · | 8% | ·
COc1ccc(CNc2nc3ccccc3n2CCN2CCCCC2)cc1 | ? | · | 14% | 10µM* | ·
COc1ccc2c(c1)c1ncn(CCc3ccccc3)c(=O)c1n2C | -1% | 4.5µM* | 10% | -27% | 12µM*
Cc1[nH]n2c(=O)cc(-c3ccc([N+](=O)[O-])cc3)nc2c1-c1ccccc1 | ? | 2% | -12% | ? | ·
CCC(C)c1ccc2oc(-c3ccc(NC(=O)c4ncn[nH]4)cc3)nc2c1 (centres undefined) | 6% | 10µM* | -16% | 89% | 22µM*
Fc1ccccc1N1CCN(c2nnc(C(F)(F)F)c3nnn(Cc4ccccc4)c23)CC1 | -3% | 7.9µM* | · | 2% | 19µM*
O=c1[nH]c2cc(Cl)ccc2c(O)c1-c1ccc(Oc2ccccc2)cc1 | · | · | · | · | -15%
CCc1nc2nc(C)cc(Nc3cc(Cl)ccc3OC)n2n1 | 5% | -2% | · | 12% | ·
CCOc1ccc(-c2cn3c(n2)sc2cc(C(=O)NC4CCCc5ccccc54)ccc23)cc1 (centres undefined) | 1% | 5µM* | · | 4% | ?
O=C(c1cc2c(=O)n3ccccc3nc2s1)N1CCOCC1 | 29% | 4.5µM* | 1% | 19% | 24µM*
CCc1ccc(CN(Cc2cn[nH]c2-c2ccc(OC)cc2)C(=O)Nc2ccc(C)c(F)c2)cc1 | ? | 2% | · | ? | ·
Cc1ccc(Nc2nc(N)nc(CSc3nccn3C)n2)c(C)c1 | 17% | 4µM* | 0% | 10% | ·
Cc1ccc(C(C)C)c(OCC(=O)Nc2ccc(-c3nc4ncccc4o3)cc2C)c1 | 1% | -16% | 0% | 0% | ·
CNc1nnc(-c2cccc(N(C)C)c2)s1 | 2% | 39% | 2% | 34% | 0%
O=c1cc(CN2CCOCC2)c2cc(Cl)c(O)cc2o1 | 342% | 4% | -1% | -7% | ·
O=C(O)C1=CC(=C(c2ccc(O)c(C(=O)O)c2)c2ccc(O)c(C(=O)O)c2)C=CC1=O | · | 4% | · | · | ?
CSc1nc2sc3c(c2c(=O)n1-c1ccccc1)CCC(C(C)(C)C)C3 (centres undefined) | -9% | 1% | 9% | ? | ·
